The values below come from PubChem BioAssay (NCI).

Compounds without any hit were thinned out: in the full panel of roughly 83,000, 20% have a hit.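 Growth was measured after 48 h exposure to one concentration of compound in 96-well plates. Values under 10 count as active.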 Unmarked numbers belong to inactive results. Calls of active or inactive are those of the source.

Among the test systems are SK-MEL-2 melanoma; EKVX NSCLC; SN12C renal; UO-31 renal; TK-10 renal; ACHN renal; CAKI-1 renal; A498 renal; CCRF-CEM leukemia; MOLT-4 leukemia; OVCAR-8 ovarian; OVCAR-5 ovarian; OVCAR-4 ovarian; SK-OV-3 ovarian; IGROV1 ovarian; OVCAR-3 ovarian; HS 578T breast; NCI/ADR-RES ovarian; RPMI-8226 leukemia.
Common to all, as to test: NCI-60 one-dose screen, 48 h (100 = growth as untreated, 0 = no growth, -100 = all killed)
What all share (settings): 10 µM unless noted

For `O=C1/C(=C2/C=Nc3ccccc32)N(O)c2ccccc21`, the growth in the assay with SK-MEL-2 melanoma is 90.4%; with EKVX NSCLC, 66.9%; with SN12C renal, 74.8%; in the assay on UO-31 renal, 57.7%; with TK-10 renal it was 129%; in the assay with ACHN renal, 68.7%. Further, the growth in the assay with CAKI-1 renal is 57.8%; in the assay with A498 renal, 55.4%; in the assay with CCRF-CEM leukemia, 46.2%; with MOLT-4 leukemia, 48.4%; in the assay with OVCAR-8 ovarian, 62.1%; in the assay on OVCAR-5 ovarian, 78.2%. Moreover, the growth is 50% in the assay with OVCAR-4 ovarian; 98.8% in the assay with SK-OV-3 ovarian; 48.1% in the assay on IGROV1 ovarian; 34.8% in the assay on OVCAR-3 ovarian; 87.7% with HS 578T breast; 55.2% in the assay with NCI/ADR-RES ovarian.

Consider `Cn1c(=O)c2[nH]c(NN)nc2n(C)c1=O`, for which the growth with SK-MEL-2 melanoma is 105%; with EKVX NSCLC it was 120%; in the assay with SN12C renal, 108%; in the assay on UO-31 renal it was 90.8%; in the assay on TK-10 renal it was 107%; in the assay on ACHN renal it was 105%. Further, the growth in the assay with CAKI-1 renal was 96%; in the assay on A498 renal, 109%; in the assay on CCRF-CEM leukemia, 92.4%; with MOLT-4 leukemia it was 96.1%; in the assay on RPMI-8226 leukemia, 96%; in the assay on OVCAR-8 ovarian, 129%. The growth in the assay on OVCAR-4 ovarian was 116%; in the assay with SK-OV-3 ovarian it was 114%; with IGROV1 ovarian it was 116%; in the assay on OVCAR-3 ovarian, 118%; in the assay with HS 578T breast, 122%; with NCI/ADR-RES ovarian, 113%.

For the compound `COc1nc(N(C)O)nc(N(C)O)n1`, the growth in the assay on SK-MEL-2 melanoma was 70.9%; in the assay with EKVX NSCLC, 31.2%; in the assay on SN12C renal, 42.5%; in the assay on UO-31 renal it was 36.9%; with TK-10 renal it was 32.5%; in the assay with ACHN renal, 11.2%. Besides, the growth is 36.3% with CAKI-1 renal; 76.7% in the assay on A498 renal; 14.4% with CCRF-CEM leukemia; 35.7% in the assay on MOLT-4 leukemia; 27.1% in the assay with OVCAR-8 ovarian; 53.6% in the assay on OVCAR-5 ovarian. The growth is 33.3% in the assay on OVCAR-4 ovarian; 32% in the assay on SK-OV-3 ovarian; 54.7% in the assay with IGROV1 ovarian; 9.27% (active) in the assay on OVCAR-3 ovarian; 87.9% in the assay on HS 578T breast; 14.9% in the assay on NCI/ADR-RES ovarian.

`CN1C(=O)N(C)C2C1NN=c1s/c(=C\c3ccccc3)c(=O)n12` (stereo not drawn): the growth with SK-MEL-2 melanoma was 48.4%; in the assay with EKVX NSCLC it was 78.5%; in the assay with SN12C renal, 50.1%; in the assay with UO-31 renal, 44.8%; in the assay with TK-10 renal it was 10%; with ACHN renal it was 29.4%. Besides, the growth in the assay with CAKI-1 renal was 33.5%; in the assay with A498 renal, 4.23% (active); with CCRF-CEM leukemia it was 42.2%; in the assay on MOLT-4 leukemia, 58.1%; in the assay with RPMI-8226 leukemia it was 61.6%; in the assay with OVCAR-8 ovarian it was 60%. The growth with OVCAR-5 ovarian was 66.6%; in the assay on SK-OV-3 ovarian, 47.6%; with IGROV1 ovarian it was 46.4%; in the assay with OVCAR-3 ovarian, 8.76% (active); in the assay on HS 578T breast, 40.7%; with NCI/ADR-RES ovarian it was 32.5%.

Turning to `Cn1cc2c(c1)-c1nc(Nc3ccccc3)ncc1CC2`, the growth in the assay with SK-MEL-2 melanoma is 73.6%; in the assay with EKVX NSCLC, 54.6%; with SN12C renal it was 64.8%; in the assay with UO-31 renal, 46.2%; in the assay on TK-10 renal it was 61.9%; with ACHN renal, 47.8%. Also, the growth with CAKI-1 renal was 48.8%; with A498 renal, 6.32% (active); in the assay with CCRF-CEM leukemia it was 61.2%; in the assay on MOLT-4 leukemia, 44.6%; in the assay with OVCAR-8 ovarian, 79.6%; in the assay with OVCAR-5 ovarian, 60%. The growth in the assay with OVCAR-4 ovarian is 69.3%; with SK-OV-3 ovarian, 77.6%; in the assay on IGROV1 ovarian, 58.6%; with OVCAR-3 ovarian it was 69.5%; in the assay on HS 578T breast, 78.4%; in the assay with NCI/ADR-RES ovarian, 71.6%.

Turning to `Cc1ccccc1NC(=O)N/C(N)=N/c1nc(-c2cccc([N+](=O)[O-])c2)cs1`, the growth is 37.3% in the assay with SK-MEL-2 melanoma; 49.3% in the assay on EKVX NSCLC; 54.8% in the assay with SN12C renal; 58.1% in the assay on UO-31 renal; 101% with TK-10 renal; 53.7% in the assay on ACHN renal. Also, the growth in the assay on CAKI-1 renal is 26.4%; in the assay with A498 renal, -3.64% (active); in the assay on CCRF-CEM leukemia, 35.9%; with MOLT-4 leukemia, 30.2%; in the assay with OVCAR-8 ovarian, 67.3%; in the assay on OVCAR-5 ovarian it was 76.3%. Moreover, the growth in the assay with OVCAR-4 ovarian is 56.5%; in the assay on SK-OV-3 ovarian, 57.2%; in the assay with IGROV1 ovarian, 37.1%; with OVCAR-3 ovarian it was 26.9%; in the assay with HS 578T breast, 11.2%; in the assay on NCI/ADR-RES ovarian, 2.74% (active).

Consider `O=c1c2cc(F)ccc2sc2c(Nc3cccnc3)nc3ccccc3c12`, for which the growth in the assay with SK-MEL-2 melanoma is 109%; in the assay on EKVX NSCLC it was 83.2%; with SN12C renal it was 93.4%; in the assay with UO-31 renal, 79.7%; in the assay on TK-10 renal, 96.3%; in the assay with ACHN renal, 73.5%. For the same compound, the growth in the assay with CAKI-1 renal is 69.1%; with A498 renal it was 79.5%; with CCRF-CEM leukemia, 28.2%; with MOLT-4 leukemia, 4.56% (active); with OVCAR-8 ovarian, 89.1%; with OVCAR-5 ovarian, 57.8%. Moreover, the growth is 105% with OVCAR-4 ovarian; 93.9% with SK-OV-3 ovarian; 73.7% in the assay on IGROV1 ovarian; 108% in the assay on OVCAR-3 ovarian; 74% in the assay on HS 578T breast; 90.4% in the assay on NCI/ADR-RES ovarian.

Consider `COc1ccc(OC)c2c1[nH]c(=O)c1c3ncccc3cn21`, for which the growth was 65.6% in the assay with SK-MEL-2 melanoma; 34.4% in the assay on EKVX NSCLC; 13.3% with SN12C renal; 26.5% in the assay on UO-31 renal; 38.6% in the assay on TK-10 renal; 17.7% with ACHN renal. For the same compound, the growth in the assay with CAKI-1 renal is -29.2% (active); in the assay with A498 renal, 31.5%; in the assay with CCRF-CEM leukemia it was 36.5%; in the assay with MOLT-4 leukemia, 17.7%; in the assay with RPMI-8226 leukemia, 30.1%; with OVCAR-8 ovarian, 16.8%. In addition, the growth with SK-OV-3 ovarian is 38.9%; in the assay on IGROV1 ovarian, 28%; with OVCAR-3 ovarian it was 46.8%; in the assay with HS 578T breast, 69.2%; in the assay with NCI/ADR-RES ovarian, 13.8%.
